From PubChem BioAssay
The source made the active and inactive calls. Unless noted, how the calls were made is not given here.

Tests used:
[1] = tested on: XIP peptide (Xip251-270) binding; test: small-molecule binders of XIP peptide, primary screen, biochemical, small-molecule microarray, fluorescence 635/667 nm, 0.1 µg/mL protein (AID 1182); details: fluorescent protein binding, 635 nm, higher = more signal, called active from +8 up or from −8 down
XIP peptide (Xip251-270) = test: small-molecule binders of XIP peptide, primary screen, biochemical, small-molecule microarray, fluorescence 635/667 nm, 0.5 µg/mL protein (AID 1183); details: small-molecule microarray binding, fluorescence 635 nm; higher = more signal
[2] = Plasmodium falciparum growth inhibition, primary screen, strain 3D7, DAPI fluorescence, 100 nL (AID 1184);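 further: parasites grown inside human red blood cells in medium with human serum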; details: P. falciparum 3D7 growth, 3 d, higher = more signal
[3] = biological target: Homeobox protein Hox-A13 (Mus musculus) (UniProt Q62424); test: inhibitors of HoxA13-DNA binding, primary screen, biochemical, fluorescence polarization, labeled oligonucleotide (AID 1185); details: 15 min, higher = more signal, called active from +8 up or from −8 down
[4] = inhibitors of hydroxyurea-induced Chk1 phosphorylation, primary screen, imaging, HeLa, phospho-Chk1 antibody, percent positive cells (AID 1186); details: hydroxyurea-induced phospho-Chk1 immunofluorescence imaging, higher = more signal
[5] = inhibitors of hydroxyurea-induced Chk1 phosphorylation, primary screen, imaging, HeLa, phospho-Chk1 nuclear intensity (AID 1187); details: hydroxyurea-induced phospho-Chk1 immunofluorescence imaging, higher = more signal

Homeobox protein Hox-A13 (Mus musculus), sequence (Q62424 whole entry, looked up): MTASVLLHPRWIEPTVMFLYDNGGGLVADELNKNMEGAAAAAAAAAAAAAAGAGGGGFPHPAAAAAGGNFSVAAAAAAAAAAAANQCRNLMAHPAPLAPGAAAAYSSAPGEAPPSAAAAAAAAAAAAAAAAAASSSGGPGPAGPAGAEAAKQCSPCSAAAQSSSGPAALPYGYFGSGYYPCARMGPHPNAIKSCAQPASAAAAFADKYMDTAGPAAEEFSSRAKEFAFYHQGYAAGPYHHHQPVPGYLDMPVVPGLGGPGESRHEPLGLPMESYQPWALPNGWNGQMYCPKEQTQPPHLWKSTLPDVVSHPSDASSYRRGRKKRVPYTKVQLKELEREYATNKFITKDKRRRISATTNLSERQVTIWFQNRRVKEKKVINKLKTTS

| Compound | composite z-score [1] | composite z-score (XIP peptide (Xip251-270)) | z-score [2] | z-score [3] | z-score [4] | z-score [5] |
| --- | --- | --- | --- | --- | --- | --- |
| O=C1c2ccccc2[C@@]2(Cc3ccccc3N(C3CC3)C2=O)[C@H](c2ccc(CO)cc2)N1Cc1ccccc1C(F)(F)F | -0.27 (inactive) | 0.926 | -1.42 | -2 (inactive) | 0.0523 (inactive) | 0.145 (inactive) |
| COCCCNC(=O)[C@@]1(CCS(=O)(=O)c2ccccc2)N=C(c2ccc(OCCCO)cc2)O[C@H]1c1ccccc1 | 1.3 (inactive) | 0.875 | -1.62 | -6.18 (inactive) | -0.213 (inactive) | -0.2 (inactive) |
| NCCCCCNC(=O)[C@@H]1C[C@@H]2C(=O)N3CCC[C@H]3C(=O)N2[C@@H]1c1cccc(OCCO)c1 | 0.536 (inactive) | -0.0496 | 0.398 | -3.71 (inactive) | 0.0592 (inactive) | 0.182 (inactive) |
| COC(=O)[C@H]1COC(c2ccc(OCCCO)cc2)=N1 | 0.239 (inactive) | 0.871 | -0.264 | -3.56 (inactive) | 0.101 (inactive) | -0.388 (inactive) |
| COc1ccc([Si](C)(C)[C@H]2[C@H](CC(=O)N3CCC[C@H]3CO)O[C@@]3(C(=O)N(Cc4cccc(N5C(=O)COc6ccccc65)c4)c4ccccc43)[C@@H]2C)cc1 | 0.422 (inactive) | 0.74 | -1.56 | -3.12 (inactive) | 0.0942 (inactive) | 0.728 (inactive) |
| CCCC[C@H]1OB(O)C[C@H]2C1=C(C)C[C@H]1C(=O)N(C)C(=O)[C@H]12 | 0.756 (inactive) | 0.608 | 2.46 | -9.92 (active) | 0.327 (inactive) | 0.547 (inactive) |
| CC(C)N1CC=CC23O[C@@H]4C=CCCOC(=O)C4[C@H]2C(=O)N(CCCCCCO)[C@@H]3C1=O (stereo partly specified) | -0.543 (inactive) | 0.645 | 0.0012 | -2.29 (inactive) | -0.478 (inactive) | -0.286 (inactive) |
| Cc1ccc(C2CC=C(C(=O)O)CN2S(=O)(=O)c2ccc(C)cc2)cc1 (stereo unspecified) | 0.911 (inactive) | 0.912 | -1.2 | -4.53 (inactive) | -0.185 (inactive) | -0.999 (inactive) |
| COc1ccc([Si](C)(C)[C@H]2[C@H](CCO)O[C@@]3(C(=O)N(Cc4cccc(NC(=O)[C@H](C)O)c4)c4ccccc43)[C@@H]2C)cc1 | -0.201 (inactive) | 0.618 | -2.74 | -6.16 (inactive) | -1.95 (inactive) | -0.667 (inactive) |
| CO[C@H]1O[C@H](CO)[C@@H](OC(=O)Nc2ccc(C#N)cc2)[C@H](OC(=O)c2cc3ccccc3[nH]2)[C@H]1OC(=O)c1cc2ccccc2[nH]1 | 2.37 (inactive) | 0.875 | -1.96 | -2.26 (inactive) | -0.487 (inactive) | -0.52 (inactive) |
| COCCOC(=O)N1C(=O)[C@@]2(c3cc(C#CC4(O)CCCCCC4)ccc31)[C@H](C(=O)N1CCN(c3ncccn3)CC1)[C@H]1C(=O)O[C@H](c3ccccc3)[C@H](c3ccccc3)N1[C@@H]2c1ccc(OCCO)cc1 | -0.128 (inactive) | 0.835 | -2.34 | 0.821 (inactive) | 0.124 (inactive) | 0.204 (inactive) |
| CCOC(=O)C1=CC[C@H]2C(=O)N(CC)C(=O)[C@@H]12 | 0.223 (inactive) | 0.343 | -0.239 | -2.15 (inactive) | 0.379 (inactive) | -0.0238 (inactive) |
| [N-]=[N+]=Nc1ccccc1C[C@@]1(C(N)=O)N=C(c2ccc(OCCCO)cc2)O[C@@H]1c1ccccc1 | 0.353 (inactive) | -0.649 | -2.14 | -4.43 (inactive) | -0.332 (inactive) | -0.449 (inactive) |
| COC(=O)[C@@]1(Cc2ccc(F)cc2)[C@@H]2C(=CC(=O)[C@H]2CC(=O)C(=O)N(C)C)CN1C(=O)c1ccccc1 | 0.0142 (inactive) | 0.472 | -1.35 | -2.5 (inactive) | -0.0509 (inactive) | -0.914 (inactive) |
| CCOc1ccc(N2C(=O)/C(=C/C=C/c3ccccc3OC)S(=O)(=O)C2c2cccc([N+](=O)[O-])c2)cc1 (stereo unspecified) | -0.735 (inactive) | -0.299 | 0.418 | 1.37 (inactive) | -0.322 (inactive) | -0.16 (inactive) |
| COCCCNC(=O)[C@@]1(C)c2ccccc2C(=O)N(Cc2ccc(OC(F)(F)F)cc2)[C@H]1c1ccc(CO)cc1 | 0.111 (inactive) | 0.187 | -0.313 | -2.89 (inactive) | -0.143 (inactive) | -0.339 (inactive) |
| CCCC[C@@H]1C[C@H]1[C@@H](NS(=O)(=O)c1cccc2cccnc12)c1ccc(-c2ccccc2)cc1 | -0.111 (inactive) | -0.239 | -0.299 | -0.507 (inactive) | -0.121 (inactive) | 0.189 (inactive) |
| CN1C(=O)C2C=CC(C(O)c3ccc(I)cc3)N(NC(=O)OC(C)(C)C)C2C1=O (stereo unspecified) | 0.0031 (inactive) | 0.575 | -0.711 | -2.75 (inactive) | 0.256 (inactive) | 0.078 (inactive) |

| Compound | composite z-score [1] | composite z-score (XIP peptide (Xip251-270)) | z-score [2] | z-score [3] | z-score [4] | z-score [5] |
| --- | --- | --- | --- | --- | --- | --- |
| CC(C)=C1C(=O)C(c2ccccc2)=C2CN3C(=O)N(CCc4ccccc4)C(=O)[C@]3(Cc3ccc(F)cc3)[C@H]21 | -0.391 (inactive) | -0.27 | -0.418 | -2.1 (inactive) | 0.0852 (inactive) | 0.314 (inactive) |
| CC(C)c1ccc(NN2C(C(O)c3ccc4c(c3)OCO4)C=CC3C(=O)N(c4ccccc4)C(=O)C32)cc1 (stereo unspecified) | 0.803 (inactive) | 0.665 | -0.121 | -1.45 (inactive) | -0.575 (inactive) | -0.575 (inactive) |
| C[N+](C)(C)CCCCCCNC(=O)[C@@H]1C[C@@H]2C(=O)N3CCC[C@H]3C(=O)N2[C@@H]1c1cccc(OCCO)c1 | -0.113 (inactive) | 0.697 | -0.204 | -4.95 (inactive) | -0.173 (inactive) | -0.0252 (inactive) |
| COC(=O)C1=CCC(c2cccc(Cl)c2)O1 (stereo unspecified) | -0.0103 (inactive) | 0.45 | -0.539 | -0.451 (inactive) | 0.456 (inactive) | 0.498 (inactive) |
| [N-]=[N+]=NCc1ccccc1[C@@H]1OC(c2ccc(OCCCO)cc2)=N[C@]1(Cc1ccccc1)C(=O)N1CCOCC1 | 0.713 (inactive) | 0.841 | -2.33 | -4.99 (inactive) | -0.449 (inactive) | -1.03 (inactive) |
| C=CCN1C(=O)[C@]2(O[C@H](CCn3cc(CCO)nn3)[C@@H]([Si](C)(C)c3ccc(OC)cc3)[C@@H]2C)c2cc(N3CCOC3=O)ccc21 | 0.0616 (inactive) | 0.57 | -2.7 | -5.66 (inactive) | -0.203 (inactive) | -0.5 (inactive) |
| N#Cc1ccc(NN2C(C(O)c3cc(C(F)(F)F)cc(C(F)(F)F)c3)C=CC3C(=O)N(c4ccccc4)C(=O)C32)cc1 (stereo unspecified) | 1.67 (inactive) | 0.479 | -0.496 | -1.5 (inactive) | 0.245 (inactive) | -0.0521 (inactive) |
| CCCCCCc1nc(CCCc2cc3c(c(CCCCCC)n2)[Si](C(C)C)(C(C)C)O[C@H]3c2ccccc2)cc2c1[Si](C(C)C)(C(C)C)O[C@H]2c1ccccc1 | 0.285 (inactive) | -0.307 | -0.607 | -2.79 (inactive) | -0.0972 (inactive) | -0.202 (inactive) |
| CCCC[C@@H](O)C1=C(C)C[C@H]2C(=O)N(Cc3ccccc3)C(=O)[C@H]2[C@H]1CO | -0.38 (inactive) | 0.576 | -0.224 | -3.33 (inactive) | 0.391 (inactive) | 0.984 (inactive) |
| C=C(/C(=C/C[C@H](OC(=O)c1ccncc1)c1ccc(OCCO)cc1)c1cnc2ccccc2c1)C(C)C | 0.782 (inactive) | 0.528 | -2.84 | -3.29 (inactive) | 0.118 (inactive) | -0.0461 (inactive) |
| COC(=O)[C@]1(CO)N=C(c2ccc(OCCCO)cc2)O[C@@H]1c1ccccc1N=[N+]=[N-] | 0.816 (inactive) | 0.812 | -0.313 | -6.14 (inactive) | 0.0389 (inactive) | 0.0674 (inactive) |
| CC(C)(C)OC(=O)CC[C@]1(C(=O)NCc2ccccc2)N=C(c2ccc(OCCCO)cc2)O[C@H]1c1ccccc1 | 0.124 (inactive) | 0.846 | -1.58 | -6.62 (inactive) | -0.179 (inactive) | -0.062 (inactive) |
| CCN(CC)c1ccc(N2CC=CC34O[C@@H]5/C=C\CCC(C)OC(=O)C5[C@H]3C(=O)N(CCCO)[C@@H]4C2=O)cc1 (stereo partly specified) | 0.217 (inactive) | 0.974 | -0.0779 | -6.38 (inactive) | 0.0745 (inactive) | -0.0024 (inactive) |
| O[C@@H](Cc1ccccc1)[C@H]1C2C=CCCC(c3ccccc3)=C2CN1Cc1cccc(Cl)c1 (stereo partly specified) | -0.241 (inactive) | 0.27 | 0.514 | -5.87 (inactive) | -0.215 (inactive) | 0.0934 (inactive) |
| O=C(CS)NCCCCCNC(=O)[C@H]1C[C@H]2C(=O)N3CCC[C@H]3C(=O)N2[C@H]1c1cccc(OCCO)c1 | 0.81 (inactive) | 0.887 | -0.718 | -3.04 (inactive) | -0.58 (inactive) | -0.281 (inactive) |
| O=C(CS)NCCCCCNC(=O)[C@@H]1C[C@@H]2C(=O)N[C@@H](Cc3ccccc3)C(=O)N2[C@@H]1c1ccc(O)cc1 | 0.508 (inactive) | 0.562 | -0.14 | -2.5 (inactive) | 0.83 (inactive) | 0.886 (inactive) |
| Cc1ccc(F)cc1S(=O)(=O)N[C@@H]1CCN(Cc2ccc(CC(C)C)cc2)C1 | -0.112 (inactive) | -0.583 | -1.66 | -4.52 (inactive) | -0.496 (inactive) | -0.724 (inactive) |
| COC(=O)[C@@]1(Cc2ccccc2)[C@H]2c3cc(C(=O)N4CCCC4)n(Cc4ccccn4)c3C[C@H]2CN1C(=O)c1ccccc1 | 0.766 (inactive) | 0.91 | -1.5 | -6.05 (inactive) | -0.161 (inactive) | -0.295 (inactive) |
